Rtt109 HAT inh: C. albicans Rtt109 histone acetyltransferase inhibition; purified Rtt109/Vps75, ThioGlo CoA-SH fluorescence, 4 h; inhibition, % at 34.9 µM; 0.16% of 330,000 active; Q5AAJ8; AID 540336;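 active = inhibition of at least 50% in every replicate; inconclusive = best replicate reaches 50% inhibition but some replicates fall short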
DAGLB inh: diacylglycerol lipase beta (human) inhibition; HEK293T DAGLB membrane lysate, EnzChek fluorogenic substrate; Q8NCG7; 0.059% of 340,000 active; inhibition, % at 5.17 µM; in the data active = inhibition above about 34%
Cardio protect: myocardial damage modulation in H9c2 cells | 0.63% of 360,000 active | H9c2 cardiomyocytes, H2O2 injury protection, ATPLite, 2 h | AID 588492 | protection from H2O2 cell death, % at 20 µM;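 active = compounds giving at least 50% protection of heart cells from peroxide-induced death in the single-dose screen, raw or plate-pattern-corrected value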
ABHD5 PLIN5 PPI: ABHD5-PLIN5 protein interaction inhibition; inhibition, % at 4 µM; Split G. princeps luciferase complementation, luminescence, 4 h; 0.78% of 360,000 active; Q00G26+Q8WTS1;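 active = inhibition above the mean inhibition across every tested compound plus 3 SD, cut at about 22% in these data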
Target sequence (Q00G26 whole entry, looked up): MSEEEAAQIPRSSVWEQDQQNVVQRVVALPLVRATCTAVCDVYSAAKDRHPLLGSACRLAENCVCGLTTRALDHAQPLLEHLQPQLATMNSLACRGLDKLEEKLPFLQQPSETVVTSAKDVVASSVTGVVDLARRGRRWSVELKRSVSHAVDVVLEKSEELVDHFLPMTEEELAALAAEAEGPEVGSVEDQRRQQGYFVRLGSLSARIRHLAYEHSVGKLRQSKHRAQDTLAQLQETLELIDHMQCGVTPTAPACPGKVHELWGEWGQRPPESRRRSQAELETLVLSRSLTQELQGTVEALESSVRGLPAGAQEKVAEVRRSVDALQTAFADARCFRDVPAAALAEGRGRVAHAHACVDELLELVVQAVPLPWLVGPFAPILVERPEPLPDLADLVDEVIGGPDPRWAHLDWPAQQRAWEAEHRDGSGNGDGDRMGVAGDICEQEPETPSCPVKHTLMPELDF
Target sequence (Q8WTS1 whole entry, looked up): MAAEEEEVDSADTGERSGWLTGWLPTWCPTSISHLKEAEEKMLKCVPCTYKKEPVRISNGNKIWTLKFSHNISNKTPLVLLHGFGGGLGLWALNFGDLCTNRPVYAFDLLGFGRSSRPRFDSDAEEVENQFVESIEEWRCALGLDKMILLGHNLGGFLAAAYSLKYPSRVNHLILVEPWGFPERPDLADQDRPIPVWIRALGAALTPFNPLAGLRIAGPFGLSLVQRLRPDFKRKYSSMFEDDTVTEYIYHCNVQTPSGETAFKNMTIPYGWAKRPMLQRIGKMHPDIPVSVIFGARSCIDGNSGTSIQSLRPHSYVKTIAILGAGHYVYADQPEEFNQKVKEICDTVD
Myeloid diff MLP: compounds promoting myeloid differentiation. ER-HoxA9 myeloid progenitors, lysozyme-GFP differentiation, flow cytometry. calls only at 10 µM. 1% of 360,000 active. AID 624256;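 active = normalized GFP-positive differentiation at or above the plate's own cutoff, the solvent-only control mean plus 3 SD; inconclusive = no clear call, values can overlap the other calls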;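 note: cells exposed to compound for four days before flow analysis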
sPLA2-III inh: Inhibits HGIII-sPLA2 liposome hydrolysis, primary screen; QFRET BODIPY PC-A2 liposome hydrolysis, fluorescence; 0.56% of 370,000 active; inhibition, % at 12.2 µM;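 active = inhibition above mean plus 3 SD of compounds lying within the high and low control bounds, cut at about 19% in these data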
Hits are given with their value; . = inactive; ? = inconclusive; / = no result given; + = active, no number; ! = repeats disagree. The list is not random: actives were taken first. Their share in the collection is about 2.9%.

SMILES	Rtt109 HAT inh	DAGLB inh	Cardio protect	ABHD5 PLIN5 PPI	Myeloid diff MLP	sPLA2-III inh
CN(C)c1cc[n+](CC(=O)c2cccs2)cc1	.	.	.	.	+	.
Nc1cccnc1Oc1ccccc1F	.	.	.	.	.	.
Cc1ccccc1N1C(S)=C(C#N)C(=O)NC12CCCCC2	85.6	.	.	.	.	.
Cc1ccc2c(c1)c(C)cc[n+]2Cc1ccccc1	.	.	.	.	+	.
O=C(c1ccco1)N1CCN(C2CN(CCc3ccccc3)S(=O)(=O)C2)CC1 (centres undefined)	/	/	.	.	.	.
O=C(Nc1ccc(Br)cc1Br)Nc1cccc2[nH]c([C@@H]3O[C@H](CO)[C@@H](O)[C@H](O)[C@H]3O)nc12	/	/	.	.	.	.
COc1cccc(/C(O)=C/c2nc3ccc(C(=O)NCCc4cccc(C)c4)cc3[nH]c2=O)c1	.	.	.	.	+	.
Cc1ccc(C)c(S(=O)(=O)N(C(=O)c2ccncc2)c2ccc(OC(=O)c3ccncc3)cc2)c1	.	.	53	.	.	.
CC(=O)Nc1ccc(C(=O)N2CC(=O)NC(=O)C2)cc1	63.2	.	.	.	.	.
COc1ccc(S[C@]2(C(=O)N3CCN(C(C)=O)CC3)CC(=O)N(S(=O)(=O)c3ccc(F)cc3)[C@@H]2c2ccc(OC)cc2)cc1	/	/	/	/	/	.
CC(C)OC(=O)C(C(=O)C(F)(F)F)c1cc(NS(=O)(=O)c2ccc3ccccc3c2)c2ccccc2c1O (centres undefined)	.	.	.	41.2	+	/
CCN1CCn2c3c(c4cc(Cl)ccc42)CCCC31 (centres undefined)	.	.	.	.	.	.
C#CCOCCOCCOCCNc1nc(N2CCOCC2)nc(N2CCN(C(=O)CCCCCCCCCCNC(=O)[C@@H]([C@H](C)CC)n3cc(CCCCCN)nn3)CC2)n1	.	.	.	26.6	+	.
O=C(COc1cc(Cl)c(Cl)cc1Cl)NCCN1CCOCC1	.	.	.	.	+	.
NS(=O)(=O)c1cccc(NC(=O)CCC(=O)c2cccs2)c1	.	.	.	.	.	.
COc1cc(C(c2nnnn2C(C)(C)C)N2CCN(c3nc4ccccc4s3)CC2)ccc1O (centres undefined)	65.8	.	.	.	.	.
COc1ccc(-n2c(Cc3cccn3C)nnc2SCC(=O)Nc2ccc(F)cc2F)cc1	.	.	.	.	+	.
COc1ccccc1-c1cc2nc(NCCc3ccncc3)ccn2n1	/	/	.	.	.	.
CC(=O)c1c(C)[nH]c(C(=O)OCc2nc3ccsc3c(=O)[nH]2)c1C	.	.	.	.	.	.
Cc1ccc(-c2nsc(SCC(=O)Nc3ccc4c(c3)OCO4)n2)cc1	.	.	.	.	.	.
COc1ccc(-c2cnc3c(NC(C)=O)cc(-c4ccsc4)cn23)cc1OC	/	/	.	.	+	/
c1ccc2c(-c3ccc(OCCN4CCCCC4)cc3)c(-c3ccsc3)sc2c1	.	.	.	.	.	.
Cc1nc2c(cnn2-c2ccccc2Cl)c(=O)n1-c1ccc(N2CCC(C)CC2)cc1	.	.	.	.	+	.
O=C(NCCc1ccc(F)cc1)C(=O)Nc1cc2c3c(c1)CC(=O)N3CCC2	.	.	53	.	.	.
CCCC(=O)OCC(=O)Nc1cc([N+](=O)[O-])ccc1OC	.	.	.	.	.	.
SMILES	Rtt109 HAT inh	DAGLB inh	Cardio protect	ABHD5 PLIN5 PPI	Myeloid diff MLP	sPLA2-III inh
N/C(=N\OC(=O)c1ccc2ccccc2c1)c1ccccn1	/	.	.	.	.	.
O=C(NCCc1ccc(Cl)cc1)C(=O)Nc1cc2c3c(c1)CC(=O)N3CCC2	.	.	.	.	.	.
O=C(CCCN1C(=O)S/C(=C\c2ccccc2)C1=O)NNC(=O)c1ccccc1O	.	.	.	.	/	24.5
Cn1c(=O)[nH]c(=O)c2c1nc(N1CCN(Cc3ccccc3)CC1)n2CCCc1ccccc1	.	.	.	.	.	.
COc1ccc(S(=O)(=O)NCC(=O)NCc2cc(=O)n(C)c(=O)n2C)cc1C	.	.	.	.	+	.
CCOC(=O)N1CCN(C(=O)c2ccc(NC(C)=O)cc2)CC1	.	.	.	.	.	.
CCOC(=O)C1(CCOc2ccccc2)CCN(CC=C(C)C)CC1	.	.	.	.	+	.
O=C(c1ccccc1NS(=O)(=O)c1ccc(F)cc1)N1CCc2ccccc21	.	.	.	.	.	.
Brc1ccc(-c2ccc(/C=N/Nc3nc(N4CCOCC4)nc(N4CCOCC4)n3)o2)cc1	.	.	95	.	.	.
O=C(Cn1cnc2ccccc21)OCC(=O)N1CCCc2ccccc21	.	.	.	.	.	.
O=C(Nc1ccccc1)c1nc[nH]c1C(=O)NCc1ccccc1	.	.	.	.	.	.
C#CCOCCOCCOCCNc1nc(N2CCN(C(=O)CCCCCCCCCCNC(=O)[C@H]([C@@H](C)CC)n3cc(CCCCCN)nn3)CC2)nc(N2CCN(C(=O)CCCCCCCCCCNC(=O)[C@H]([C@@H](C)CC)n3cc(CCCCN=C(N)N)nn3)CC2)n1	.	.	.	59.3	.	/
CCOC(=O)C(C)(C)Sc1ncnc2nc[nH]c12	.	.	.	.	.	.
COc1cc(OC)c2c(-c3ccccc3)cc(=O)oc2c1C(CCN1CCCC1)c1ccc2c(c1)OCO2 (centres undefined)	.	.	.	22	.	.
CCOC(=O)CSc1nnc(-c2cc(OC)c(OC)c(OC)c2)o1	.	.	.	.	.	.
COc1ccc(/C=N/NC(=O)c2ccc(COc3cccc4cccnc34)cc2)cc1OC	.	.	54.4	.	.	.
O=c1cc(-c2ccccc2Cl)oc2cccc(O)c12	.	.	.	.	.	.
CCN(CC(=O)Nc1ccc(Br)cc1)C(=O)Cc1cccc(F)c1	.	.	.	.	?	.
CCCN1CCN(C(=O)CCc2nnc3ccc(N4CCN(c5cccc(OC)c5)CC4)nn23)CC1	.	.	55	.	.	.
O=C(/C=C/c1ccccc1)NCC1(c2ccccc2)CCOCC1	.	.	.	.	.	.
CCOc1ccccc1N1CCN(C(=O)/C=C/c2cccc([N+](=O)[O-])c2)CC1	.	.	.	.	+	.
Cc1ccc(NC(=O)CN(C)Cc2nc3ccccc3c(=O)[nH]2)c(Br)c1	.	.	.	.	.	.
O=C(CSCc1cccc(Br)c1)N=Nc1c(O)[nH]c2ccccc12	.	.	.	.	.	.
COc1cc(C(=O)NNC(=O)CCOc2ccccc2)cc(OC)c1OC	.	.	.	.	+	.
CC(C)C[C@H](NC(=O)OC(C)(C)C)C(=O)N1CCC(C(=O)N[C@@H](Cc2c[nH]c3ccccc23)C(=O)O)CC1	.	.	.	.	.	.
COc1cccc(-n2nnnc2S(C)(=O)=O)c1	.	.	.	68	?	/
CC(C)C(C(=O)Nc1ccc(S(=O)(=O)N2CCOCC2)cc1)N1C(=O)c2ccccc2C1=O (centres undefined)	.	.	.	.	.	.

Assay outcomes (PubChem BioAssay)
